Source: PubChem BioAssay
RGS4-Gao reg: modulators of RGS4 binding to Galphao, primary screen, biochemical, multiplexed bead flow cytometry | Guanine nucleotide-binding protein G(o) subunit alpha (Homo sapiens), P09471 | actives lie on both sides | binding response (% of control), % at 10 µM | actives 0.33% (n = 220,000) | AID 1415, 2008; in the data active = binding response below about 49% or above about 150%; inactive = in between;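 also: fluorescent Galphao activated with aluminum fluoride binding bead-coupled RGS4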
Target sequence (P09471 whole entry, looked up): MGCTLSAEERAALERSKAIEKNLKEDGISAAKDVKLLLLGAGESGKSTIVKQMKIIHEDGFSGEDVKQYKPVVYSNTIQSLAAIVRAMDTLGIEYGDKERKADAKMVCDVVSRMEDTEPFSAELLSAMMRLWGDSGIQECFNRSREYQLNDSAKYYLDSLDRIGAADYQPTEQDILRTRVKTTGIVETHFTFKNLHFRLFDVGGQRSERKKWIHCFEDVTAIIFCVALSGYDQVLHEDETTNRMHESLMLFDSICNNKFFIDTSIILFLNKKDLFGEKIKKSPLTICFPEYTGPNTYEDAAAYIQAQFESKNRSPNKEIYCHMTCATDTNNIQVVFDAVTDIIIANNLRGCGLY
Avidin bead fluor: green autofluorescence of compounds with avidin beads – biophysical, 488/530 nm, flow cytometry, artefact control, profiling panel | compound fluorescence 488/530 nm; active compounds read high | fluorescence (KMESF) at 10 µM | actives 0.38% (n = 220,000) | AID 1775, 2009; in the data active = fluorescence above about 47
RGS16-Gao HTS: modulators of RGS16 binding to Galphao, primary screen, biochemical, human proteins, multiplexed bead flow cytometry | bead-based flow cytometry RGS16-Galphao binding, fluorescence; actives lie on both sides | binding response (% of control), % at 10 µM | actives 0.38% (n = 220,000) | AID 1441, 2008;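 also: Galphao activated by GDP with aluminum fluoride before binding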
Target sequence (O15492 whole entry, looked up): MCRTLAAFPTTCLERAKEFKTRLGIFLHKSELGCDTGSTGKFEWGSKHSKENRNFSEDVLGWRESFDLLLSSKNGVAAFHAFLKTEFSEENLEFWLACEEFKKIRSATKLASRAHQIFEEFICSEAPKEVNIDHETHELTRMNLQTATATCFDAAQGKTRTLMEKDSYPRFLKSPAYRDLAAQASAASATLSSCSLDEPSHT
Target sequence (P09471 whole entry, looked up): as the sequence (P09471 whole entry, looked up) above
RGS8-Gao: RGS8-Galphao binding modulators, primary screen, biochemical, multiplexed bead flow cytometry; Guanine nucleotide-binding protein G(o) subunit alpha (Homo sapiens), P09471; actives lie on both sides; response (percent of control binding), % at 10 µM; actives 0.34% (n = 220,000); AID 1423, 2008; in the data active = response below about 60% or above about 140%; inactive = in between;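 also: Galphao activated as the GDP aluminium fluoride complex binding bead-coupled RGS8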
GSH fluor: compound fluorescence on glutathione beads, profiling panel, artefact control, biophysical, 488/530 nm, flow cytometry; GSH beads flow cytometry, compound fluorescence 488/530 nm; active compounds read high; fluorescence (KMESF) at 10 µM; actives 0.25% (n = 190,000); AID 1776, 2009; in the data active = fluorescence above about 89;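 also: glutathione beads carrying GST-tagged Bcl family fusion proteins plus one bare bead set; values are compound well signal with DMSO vehicle wells as background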
RGS7-Gao reg: RGS7-Galphao binding modulators, primary screen, biochemical, multiplexed bead flow cytometry; Guanine nucleotide-binding protein G(o) subunit alpha (Homo sapiens), P09471; actives lie on both sides; binding response (% of control), % at 10 µM; actives 0.35% (n = 220,000); AID 1439, 2008; in the data active = binding response below about 49% or above about 150%; inconclusive = no clear call, values can overlap the other calls; inactive = in between;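 also: fluorescent Galphao held in activated GDP-AlF4 state binding bead-coupled RGS7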
RGS-Gao: modulators of RGS–Galpha-o binding, primary screen, biochemical, multiplexed beads, flow cytometry, RGS4/7/8/16/19; shares compounds with RGS16-Gao HTS; multiplexed bead flow cytometry; RGS4–Galpha-o binding response, % at 10 µM; actives 99% (n = 1,600);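 also: fluorescently labeled Galpha-o bound to GDP with aluminium fluoride binding biotinylated RGS beads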
Biotin-avidin: disruption of biotin probe capture by avidin, counter-screen for RGS protein interaction modulators, biochemical, flow cytometry, bead-based | shares compounds with RGS16-Gao HTS | streptavidin beads, fluorescein-biotin binding | inhibition, % at 10 µM | 1,700 tested, under 10 active | AID 1783, 2009;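 active = inhibition above 50%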;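 also: median green fluorescence of gated singlet beads compared with DMSO control wells; 0% = DMSO wells and 100% = complete loss of bead fluorescence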
RGS8-Gao confirm: RGS8-Galphao binding modulators, confirmation, biochemical, multiplexed bead flow cytometry, single concentration | shares compounds with RGS16-Gao HTS | bead-based flow cytometry RGS8-Galphao binding, fluorescence; actives lie on both sides | binding response (% of control), % at 10 µM | actives 3% (n = 1,700) | AID 1836, 2009; in the data active = binding response below about 72% or above about 130%; inactive = in between;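 also: Galphao activated as GDP AlF4 complex before binding bead RGS8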
RGS7-Gao single: RGS7-Galphao binding modulators, confirmation, biochemical, multiplexed bead flow cytometry, single concentration; shares compounds with RGS16-Gao HTS; bead-based flow cytometry RGS7-Galphao binding; actives lie on both sides; response (percent of control binding), % at 10 µM; actives 7.8% (n = 1,700); AID 1837, 2009; in the data active = response below about 75% or above about 130%; inactive = in between;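 also: fluorescent Galphao activated with GDP and aluminum fluoride binding bead-coupled RGS7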
RGS16-Gao single: modulators of RGS16-Galphao protein binding, confirmation, biochemical, single concentration, multiplexed bead flow cytometry; shares compounds with RGS16-Gao HTS; bead-based flow cytometry; actives lie on both sides; response (% of control binding), % at 10 µM; actives 4% (n = 1,700); AID 1838, 2009; in the data active = response below about 74% or above about 130%; inactive = in between;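 also: Galphao activated as the GDP aluminium fluoride complex binding bead-coupled RGS16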
RGS4-Gao single: modulators of RGS4-Galphao protein binding, confirmation, biochemical, single concentration, multiplexed bead flow cytometry; shares compounds with RGS16-Gao HTS; binding response (% of control), % at 10 µM; AID 1840, 2009; actives lie on both sides; actives 4% (n = 1,700); in the data active = binding response below about 74% or above about 130%; inactive = in between
RGS19-Gao single: regulators of RGS19-Galphao binding, confirmation, biochemical, single point, multiplexed bead flow cytometry; shares compounds with RGS16-Gao HTS; bead-based flow cytometry RGS19-Galphao binding; actives lie on both sides; response (percent of control binding), % at 10 µM; actives 5% (n = 1,700); in the data active = response below about 50% or above about 160%; inactive = in between;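 also: 100% = no compound control and 0% = blank background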
Starred values were filed as active, the others as inactive; i = inactive; ? = inconclusive; · = no result shown; [ ] = another dose, or the depositor's remark. Hits are enriched below; roughly 1.2% of the tested compounds scored in any of these assays. Unless noted, no rule for the calls is given here.

SMILES	RGS4-Gao reg	Avidin bead fluor	RGS16-Gao HTS	RGS8-Gao	GSH fluor	RGS7-Gao reg	RGS-Gao	Biotin-avidin	RGS8-Gao confirm	RGS7-Gao single	RGS16-Gao single	RGS4-Gao single	RGS19-Gao single
COC(=O)C1=C(N)Oc2cc(C)n(Cc3cccnc3)c(=O)c2C1c1cccc(OC)c1OC (configuration not stated)	125	148*	118	91	28	240*[activator]	125*	-1	100	101	102	101	94
Cc1ccc(N2C(=O)c3cccc4c(Oc5ccccc5[N+](=O)[O-])ccc(c34)C2=O)c(C)c1	121	14	235*[activator]	126	2	122	121*	1	107	110	107	108	115
Cc1cccc(CC2S/C(=N/c3ccccn3)NC2=O)c1 (configuration not stated)	113	6	237	142*[activator]	21	114	113*	-1	109	105	106	103	109
O=C(CN1CCN(S(=O)(=O)c2ccc(Cl)s2)CC1)N1CCOCC1	99	7	108	101	·	?	·	·	·	·	·	·	·
Cc1ccc(-c2sc(C)nc2CC(=O)O)cc1	100	15	104	101	33	96	·	·	·	·	·	·	·
COc1ccc(CCNC(=O)/C=C/c2ccc(C)cc2)cc1OC	103	12	103	103	22	101	·	·	·	·	·	·	·
C=CCSc1nc2c(cnn2-c2ccccc2)c(=O)n1N	99	5	101	101	·	?	·	·	·	·	·	·	·
O=C(OCc1cccc2ccccc12)c1ccc2c(=O)[nH]c(CN3CCOCC3)nc2c1	-138*	-6	-114*	-2.4*	32	-54*	·	2	98	98	101	101	96
CCCCCC(=O)NC(=S)Nc1cccc(C(C)=O)c1	99	16	103	102	17	101	·	·	·	·	·	·	·
CCOC(=O)Cc1csc(NC(=O)CSc2nnc(-c3ccc(C)cc3)o2)n1	96	7	104	99	36	98	·	·	·	·	·	·	·
Cc1nn(-c2cc(N3CCOCC3)ccc2[N+](=O)[O-])c(=O)c2ccccc12	110	67*	101	100	17	161*[activator]	110*	-2	106	93	106	102	105
CCOC(=O)/C(C#N)=N/Nc1ccccc1OC	88	1	20*	65	10	88	88*	-1	102	95	101	98	92
CCOc1ccc2nc3c(cc2c1)CN(CCCO)C(=NCCOC)S3	-8.3*	-3	-10*	7.0*	18	-5.5*	·	i	97	93	99	97	92
O=C(NCc1cccnc1)C1CCC(CNS(=O)(=O)c2cccc3nsnc23)CC1 (configuration not stated)	94	5	93	96	·	?	·	·	·	·	·	·	·
c1coc(CNC2CCCCC2)c1	96	6	91	93	14	95	·	·	·	·	·	·	·
O=C(NC1=NCCS1)c1sc2ccccc2c1Cl	·	·	114	·	17	·	·	1	103	100	104	101	85
COC(=O)c1ccccc1NS(=O)(=O)c1ccc(NC(C)=O)cc1	128	19	137	134	14	151*[activator]	128*	2	100	104	101	102	92
CCc1c(O)c(/C(C)=N\O)c(=O)n(-c2ccccc2)c1-c1ccccc1	111	14	271*[activator]	128	10	115	111*	10	105	93	102	93	76
Nc1ccc2oc3ccc(N)cc3c(=O)c2c1	5.6*	0	54	44*	8	-13*	·	3	104	104	106	110	106
CC1CC(OCC(O)C[N+]2(C)CCOCC2)CC(C)(C)C1 (configuration not stated)	22*	5	17*	30*	14	21*	·	0	108	106	109	105	109
CCOC(=O)CSc1nc2ccccc2c(=O)n1CC1COc2ccccc2O1 (configuration not stated)	-26*	-4	-138	0.8*	18	-14*	·	-6	116	130*[activator]	120	124	122
COC(=O)c1cc2c(ccn2-c2ccc(F)cc2)n1CC(C)C	97	10	100	103	10	97	·	·	·	·	·	·	·
CCN1CCN(C(=O)Cn2nc(-c3ccc(Cl)cc3)ccc2=O)CC1	105	40	100	101	25	171*[activator]	105*	2	104	105	106	104	88
Cc1ccc(NCc2n[nH]c(=S)n2Cc2ccccc2)cc1Cl	111	65*	103	98	11	167*[activator]	111*	1	101	110	100	102	106
Cc1ccc(-c2nn(CC(=O)N3CCOCC3)c(=O)c3ccccc23)cc1S(=O)(=O)N(C)C	163*[activator]	62*	152	116	·	?	·	1	102	102	100	100	110
